G9a block – qHTS Assay for Inhibitors of Histone Lysine Methyltransferase G9a; hit rate 8.8% among 350,000; Potency, µM (doses to about 102 µM), for the others: at the highest dose activity, negative = inhibition, usual class: inhibitors; G9a H3K9 monomethylation, AlphaScreen, 2 h; further: on the % scale 0 is the no-effect control and ±100 the full control effect; nearly all actives have a fitted effect of over 75% in size
Target sequence (Q96KQ7 913-1193 limits assumed): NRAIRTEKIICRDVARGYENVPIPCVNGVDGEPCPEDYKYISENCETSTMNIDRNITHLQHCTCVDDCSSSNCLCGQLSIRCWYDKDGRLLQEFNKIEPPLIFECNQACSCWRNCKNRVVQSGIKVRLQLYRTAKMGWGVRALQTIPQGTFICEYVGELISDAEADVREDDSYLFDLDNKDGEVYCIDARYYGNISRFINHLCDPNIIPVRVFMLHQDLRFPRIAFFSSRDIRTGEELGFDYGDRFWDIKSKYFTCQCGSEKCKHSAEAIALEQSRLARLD
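Signal arises when biotinylated H3K9 peptide, once monomethylated, bridges streptavidin donor and antibody-captured acceptor beads. Enzyme at 20 nM was preincubated 15 min with test compounds; peptide 500 nM and SAM 20 uM then reacted for 2 h.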
L3MBTL1 block – qHTS Assay for the Inhibitors of L3MBTL1; hit rate 0.66% among 230,000; Lethal(3)malignant brain tumor-like protein 1 (Homo sapiens), Q9Y468; AID 485360, 2010; AlphaScreen L3MBTL1–H3K9me1 peptide binding; Potency, µM (doses to about 57.1 µM), without a hit: top-dose activity, negative = inhibition, actives largely listed as inhibitors; further: on the % scale 0 is the no-effect control and ±100 the full control effect; nearly all actives have a fitted effect of over 60% in size
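AlphaScreen proximity signal between nickel-chelate acceptor and streptavidin donor beads (final 10 ug/mL) reports binding of 50 nM L3MBTL1 to 75 nM biotin-H3 K9me1 peptide; complex incubated with compounds 30 min at room temperature; cefsulodin titration as control.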
Sfp PPTase inh – qHTS Assay for Inhibitors of Bacillus subtilis Sfp phosphopantetheinyl transferase (PPTase) | Biochemical Sfp PPTase activity, qHTS | Potency, µM, for inactives: largest response in the series, negative = inhibition, most hits filed as inhibitors | hit rate 3.5% among 310,000 | AID 1490, 2009;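 further: the enzyme is Sfp with the accession as filed and its product quenches rhodamine fluorescence; 0% = enzyme reaction without inhibitor and -100% = no enzyme wells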
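Step 1, compound plus 15 nM Sfp-PPTase, 15 min, room temperature. Step 2, add rhodamine-CoA (5 uM) and BHQ-2-YbbR (12.5 uM). Step 3, read 525/598 nm fluorescence at 0 and 30 min.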
BAZ2B inh – qHTS Assay for Inhibitors of BAZ2B; Bromodomain adjacent to zinc finger domain protein 2B (Homo sapiens), Q9UIF8; AlphaScreen BAZ2B-H3K14Ac peptide displacement; Potency, µM (doses to about 114 µM), without a hit: top-dose activity change, negative = inhibition, actives largely listed as inhibitors; hit rate 4.4% among 360,000; further: on the % scale 0 is the no-effect control and ±100 the full control effect; nearly all actives have a fitted effect of over 60% in size
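In this displacement format the biotinylated H3(5-23) peptide acetylated at Lys14 serves as ligand at 50 nM, with BAZ2B at 50 nM in PBS pH 7.4 containing 0.01% Tween-20. Donor and acceptor beads are 10 ug/mL final.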
HP1b binding inh – HTS for Inhibitors of HP1-beta Chromodomain Interactions with Methylated Histone Tails; Chromobox protein homolog 1 (Homo sapiens), P83916; AlphaScreen HP1-beta / biotin-H3K9me3 peptide binding; Potency, µM (doses to about 114 µM), inactives show at the top dose activity change, negative = inhibition, usual class: inhibitors; hit rate 0.56% among 390,000; AID 540317, 2011; further: nearly all actives have a fitted effect of over 70% in size
Target sequence (P83916 whole entry, looked up): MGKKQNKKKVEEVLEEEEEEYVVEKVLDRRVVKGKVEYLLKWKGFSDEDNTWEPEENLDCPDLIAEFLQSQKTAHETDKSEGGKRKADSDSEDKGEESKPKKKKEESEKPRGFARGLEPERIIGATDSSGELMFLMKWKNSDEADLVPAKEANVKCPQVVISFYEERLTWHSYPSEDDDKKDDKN
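Compound inhibition of the preformed complex between 50 nM HP1-beta and 50 nM biotinylated H3K9me3 peptide was read by AlphaScreen. Buffer was PBS pH 7.4 with 0.01% Tween-20. Incubations ran 30 min at room temperature, with 10 ug/mL donor/acceptor beads.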
JMJD2A Tudor inh – qHTS Assay for Inhibitors of JMJD2A-Tudor Domain | Lysine-specific demethylase 4A (Homo sapiens), O75164 | AlphaScreen JMJD2A-Tudor / H3K4me3 peptide binding | Potency, µM (highest dose often 114 µM), for the others: at the highest dose activity change, negative = inhibition, most hits filed as inhibitors | hit rate 4.4% among 390,000; further: on the % scale 0 is the no-effect control and ±100 the full control effect; nearly all actives have a fitted effect of over 50% in size
* = called active by the depositor; ? = inconclusive; · = no result given; [ ] = another dose, or the depositor's remark. Sampled rows, rich in hits. Any-hit rate of the full collection: about 12%. The call rests on the fitted dose curve; in most records, active means well fitted curve in the direction sought with a large enough effect; inconclusive means small, poorly fitted or top-dose-only effect, or another doubt; inactive means no such curve, though single readings can be large; an effect the other way counts as inactive or inconclusive. Potency means the concentration at half of the fitted maximal effect.

SMILES	G9a block	L3MBTL1 block	Sfp PPTase inh	BAZ2B inh	HP1b binding inh	JMJD2A Tudor inh
CCOC(=O)CSC1=C(C#N)C(c2ccccc2)C(C(C)=O)=C(C)N1 (stereo unspecified)	-3%[0.501 µM]	23%	79µM*	5%	70%	?
CN(C)CCCN1c2ccccc2Sc2ccc(C(F)(F)F)cc21	-8%[59 µM]	-3%	-4%	32µM*	-15%	?
CC1=NN(C(N)=S)C(=O)C1N=Nc1ccc(Br)cc1 (stereo unspecified)	·	14%	9%	-11%	14%	-27%
O=C(NCC(O)c1ccccc1)c1ccc(Cl)c(S(=O)(=O)N2CCCCC2)c1 (stereo unspecified)	8%	·	4%	-6%	25%	-18%
Cc1c2ccccc2cc[n+]1CCCS(=O)(=O)[O-]	-27%	8%	20%	-26%	38%	-1%
Cc1ccc(-c2cc(C(=O)O)n[nH]2)s1	-3%	13%	3%	-11%	17%	-4%[11.4 µM]
Cc1ccccc1OCc1n[nH]c(=S)n1Cc1ccccc1	8.9µM*	-13%	15%	-22%	-8%	-30%
Cc1cccc(C(=O)Nc2ccc(C(=O)OCc3cc(=O)n4c(C)csc4n3)cc2)c1	5%[59 µM]	·	·	79µM*	62%	?
CCN1CCN(c2ccc(S(=O)(=O)N3CCCCC3)cc2NC(=O)c2cccc(Cl)c2)CC1	32µM*	-6%	·	?	-15%	?
COCC(=O)N1CCC2(CC1)CCN(c1ccccn1)CC2	-4%[12.7 µM]	·	3%	·	·	·
COc1cc(OC)c2c(-c3ccccc3)cc(=O)oc2c1C(CCN1CCCC(C)C1)c1ccc(N(C)C)cc1 (stereo unspecified)	?	·	?	16µM*	?	11µM*
Cc1ccc(-c2cn3c(n2)SCC3)cc1	-9%	·	5%	?	-23%	-27%
NCCCC[C@H](NC(=O)[C@@H]1CCCN1C(=O)[C@@H](N)CCCN=C(N)N)C(=O)N1CCC[C@H]1C(=O)N[C@@H](CCC(N)=O)C(=O)N[C@@H](CCC(N)=O)C(=O)N[C@@H](Cc1ccccc1)C(=O)O	·	·	-23%	·	·	·
COC(=O)C(Cc1ccc(O)cc1)NC(=O)CCc1nc2ccccc2s1 (stereo unspecified)	40µM*	·	-4%	-38%	0%	-10%
Cc1cc(NC(=O)c2cc(Cl)ccc2Cl)ccc1-c1cc2ccccc2oc1=O	-36%[59 µM]	·	·	0%	37%	-16%
c1ccc2c(c1)c1c3n2CCNC3CCC1 (stereo unspecified)	?	-11%	79µM*	-33%	-9%	-21%
Cc1ccccc1NC(=O)CSc1n[nH]c(-c2ccccn2)n1	12%	·	?	2.8µM*	60%	3.5µM*
Cc1cc(C)c2[nH]c(=O)c(C(c3nnnn3CC3CCCO3)N3CCC(C)CC3)cc2c1 (stereo unspecified)	?	·	-21%	-33%	-6%	-31%
N#C/C(=C/c1ccc(-c2ccccc2[N+](=O)[O-])o1)C(N)=O	-39%	-1%	2%	-17%	24%	-9%
COc1ccccc1NC(=O)CSc1nccc(-c2ccco2)n1	-7%[2.33 µM]	0%	·	-5%	36%	-9%
O=C(Nc1cc2c(cc1C(=O)c1ccccc1Br)OCCO2)c1ccccc1	?	·	·	?	7%	?
Cc1ccc(C2=C(O)c3ccccc3C(=O)C2=O)cc1	·	0%	-2%	?	-5%	-5%
CC1=C(C)/C(=N\OS(=O)(=O)c2ccc(C)cc2)C=CC1=O	20µM*	?	32µM*	25µM*	?	56µM*
COC(=O)C1=CO[C@@H](C)[C@@H]2CN3CCc4c([nH]c5ccccc45)[C@@H]3C[C@H]12	·	·	-7%	·	·	·
COc1ccc(N2CSC3=C(C#N)C(c4cccc(OC)c4OC)CC(=O)N3C2)cc1 (stereo unspecified)	2µM*	·	3.5µM*	?	?	20µM*
SMILES	G9a block	L3MBTL1 block	Sfp PPTase inh	BAZ2B inh	HP1b binding inh	JMJD2A Tudor inh
COC(=O)[C@@H](NC(=O)O[C@H]1C(=O)c2cc(OC)ccc2O[C@@H]1c1ccc(OC)c(Br)c1)C(C)C	·	·	-5%	·	·	·
COC(=O)c1ccc(NC(=O)CCc2c(C)nn(-c3ccc(N4CCOCC4)nn3)c2C)cc1	0%[59 µM]	·	·	-18%	69%	-10%
CCCCCCCCCCCCCCOS(=O)(=O)O	·	·	14%	·	·	·
FC(F)(F)c1cnc(C(c2ccccn2)c2ncn[nH]2)c(Cl)c1 (stereo unspecified)	44%	8.9µM*	26%	2.5µM*	28%	16µM*
COCC1CCN(Cc2cn(Cc3ccccc3)nc2-c2cc3ccccc3o2)CC1	0%	?	6%	56µM*	38%	-19%
COC(=O)C1=C(C)N(Cc2ccc(OC)cc2)C(=O)C1	8%[59 µM]	1%	-15%	34%	22%	-11%
O=[N+]([O-])c1cccc(S(=O)(=O)Nc2ccc(-c3ccc(N4CCOCC4)nn3)cc2)c1	45µM*	14%	·	-6%	13%	-26%
COc1ccccc1C1CC(c2ccco2)=NN1S(C)(=O)=O (stereo unspecified)	-38%	-1%	10%	-13%	-22%	50µM*
CC(C)C[C@@H](CNCC(=O)[C@H](Cc1c[nH]c2ccccc12)NC(=O)c1[nH]cnc1C(=O)N[C@@H](C)CN)NC(=O)c1nc[nH]c1C(=O)N[C@@H](Cc1ccccc1)C(=O)O	·	·	·	·	39%	?
COc1ccc(CN2C(=O)c3cccnc3C2Nc2cc(Cl)ccc2OC)cc1 (stereo unspecified)	?	?	2%	25µM*	-23%	20µM*
CCC(CC)c1nc(C(N)=O)c2[nH]c(=O)n(-c3ccc(OC)c(OC)c3)c2n1	8%	·	10%	-30%	29%	-14%
O/N=C/c1ccc2cccc(OCc3ccccc3)c2n1	20µM*	·	-8%	-27%	25%	-14%
CC(C)c1cccc(C(C)C)c1OCCCCCN1CCOCC1	·	·	·	·	27%	-18%
Cc1c(C(=O)O)cccc1[N+](=O)[O-]	2%[0.501 µM]	0%	·	?	22%	-8%
CCC(C)(C)n1nnnc1C(c1cc2cc(C)ccc2[nH]c1=O)N1CCCc2ccccc21 (stereo unspecified)	4%[12.7 µM]	·	20µM*	-8%	8%	-27%
COc1ccc(N=Nc2ccc(N)nc2N)cc1	28µM*	-17%	-12%	40µM*	?	40µM*
CCOC(=O)c1cc(S(=O)(=O)Nc2ccc(OC(F)(F)F)cc2)[nH]n1	3.2µM*	·	·	50µM*	2%[57 µM]	?
CSc1nncc(/C(C)=N\Nc2ccccc2C)n1	2.5µM*	·	1%	-2%	-21%	-29%
